Data on 43 sequences can be found in paper PMC7819943, “Rice protein-binding microarrays: a tool to detect cis-acting elements near promoter regions in rice”.

Over roughly 39,000 sequences, “fluorescence intensity (a.u.)” has its median near 4,300; the highest 2% begin near 39,000. The sample as a whole holds a higher share of the highest values than the screen did.

The assay concerns the target T1, OsSMF1 (Oryza sativa, UniProt Q6ZLB0 1-436).
T1 sequence: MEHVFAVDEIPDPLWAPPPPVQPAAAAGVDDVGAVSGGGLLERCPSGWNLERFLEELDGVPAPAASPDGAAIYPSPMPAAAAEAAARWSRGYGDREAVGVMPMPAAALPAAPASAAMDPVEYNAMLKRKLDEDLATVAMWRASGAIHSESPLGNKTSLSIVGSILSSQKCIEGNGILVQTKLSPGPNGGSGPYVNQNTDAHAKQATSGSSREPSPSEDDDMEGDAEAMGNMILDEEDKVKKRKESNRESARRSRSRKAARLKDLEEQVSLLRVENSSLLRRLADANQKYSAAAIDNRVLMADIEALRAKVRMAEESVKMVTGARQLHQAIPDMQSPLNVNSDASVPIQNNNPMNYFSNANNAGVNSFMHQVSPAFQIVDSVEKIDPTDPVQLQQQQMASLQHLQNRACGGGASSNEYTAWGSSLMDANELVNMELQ
In words: protein-binding microarray (RPBM); PBS, 2% BSA, 51.3 ng/ul salmon testes DNA, 50 uM zinc acetate, 200 nM TF, 25 C, 1 h; high values mean tight binding. As to conditions: protein: recombinant; tags: N-terminal polyhistidine and DsRed monomer fusion (pET32a); chain copies: 2; label: CyDye5-dUTP incorporated in the synthesized complementary strand; 3' TTTTT single-stranded linker to array surface; dsDNA, one strand shown. The essentials: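 Polyhistidine-tagged DsRed fusions of transcription factors, joined at the N-terminus, were expressed in E. coli BL21-CodonPlus and isolated on Ni–NTA. They were incubated at 200 nM for 1 h at 25 °C on a custom Agilent array, double-stranded and BSA-blocked, in PBS with 2% BSA, salmon testes DNA and 50 µM zinc acetate. The binding signal is per-feature fluorescence intensity (arbitrary units) read on an Axon 4000B scanner after washing.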
In the case of “AATAGGAAATAAACATTACTGAGAAAAGGGCTCATGTTGGCGGAGTCACCTAGTGCAG”, the binding signal was 29300 fluorescence intensity (a.u.).
The same measure for “TGGCAAATAGTTCCGTGATGTCAGCTTGGAAGCATCCTGCCGGAGTCACCTAGTGCAG”: 6410 fluorescence intensity (a.u.); for “TGTGATTGTATTGGTTACTAGAGTAGTATTTAGTAGAGATCGGAGTCACCTAGTGCAG”: 42200 fluorescence intensity (a.u.); for “TAGATCAATGATGTTGCATGCAACTCACGCGACACATGGTCGGAGTCACCTAGTGCAG”: 40000 fluorescence intensity (a.u.).
The result for “ACCTTGAGTTTGAGTGCGATTCCTCCCTTCTTTCGGTCACCGGAGTCACCTAGTGCAG” reads 21100 fluorescence intensity (a.u.).
The same measure for “TATTGATTGATTGGTTAGTACTACAGTACTGTAGGAGTGGCGGAGTCACCTAGTGCAG”: 29800 fluorescence intensity (a.u.); for “AATGTAAGTCATTCTAGCATTTCTCATTAACATCAATATGCGGAGTCACCTAGTGCAG”: 3240 fluorescence intensity (a.u.); for “TGAGTGAATACACAGTACTATGACGACGATAAGGTTGGGGCGGAGTCACCTAGTGCAG”: 32700 fluorescence intensity (a.u.).
Consider “GCCAGCTGCCACGTGGGACAAAATCGGGGTCAAAACCACCCGGAGTCACCTAGTGCAG”, for which the binding signal was 12700 fluorescence intensity (a.u.).
For “TTCGCGCGCCACCTCCTCGCGCTCGCCTGCTTCTTCTCCCCGGAGTCACCTAGTGCAG”, the binding signal was 3380 fluorescence intensity (a.u.).
The same measure for “GCACATGACTGTGCAAACGCTGTTCCTGATCTGAGTAAGACGGAGTCACCTAGTGCAG”: 4170 fluorescence intensity (a.u.); for “GTACGCGAGCATCCCGGCGTTGTCGAGGCGCTCCAGGACGCGGAGTCACCTAGTGCAG”: 40200 fluorescence intensity (a.u.); for “GCATATGGGGCATATATACGTACATGACTGAATCATCGTTCGGAGTCACCTAGTGCAG”: 3250 fluorescence intensity (a.u.).
The result for “AAGTCAGGGTGTCCACGTCATCACCCTCCCTCTTTCTCCTCGGAGTCACCTAGTGCAG” reads 55700 fluorescence intensity (a.u.); that for “TTTTGGATGCAGCATATGGTTGTCCCGATGCAAAATCCTCCGGAGTCACCTAGTGCAG”, 4530 fluorescence intensity (a.u.); that for “TGATTGTGACACTAGCACGACGCACTTTCCTCTATATACACGGAGTCACCTAGTGCAG”, 3630 fluorescence intensity (a.u.).
Take “CACCACTACCACGATCAGGCCCAAGAGATGATAAAGTGGCCGGAGTCACCTAGTGCAG”: the binding signal was 46500 fluorescence intensity (a.u.).
The same measure for “TCGCCGCCGCGGCCGCCTCCACCTCATCATCTCCCACCTCCGGAGTCACCTAGTGCAG”: 7900 fluorescence intensity (a.u.); for “GCACCAGCGGTCCTCAAACTTGTAAGGGTGTGTCATCTAGCGGAGTCACCTAGTGCAG”: 3660 fluorescence intensity (a.u.).
The same measure for “GGGATGGCCAGATTGGAACTCAGCAGACTCGCTGATGACTCGGAGTCACCTAGTGCAG”: 3800 fluorescence intensity (a.u.); for “TTGTCCCTATAATAATATGTCACTCAAAATTGCTAATAAACGGAGTCACCTAGTGCAG”: 3400 fluorescence intensity (a.u.).
The same measure for “GATGTACTCGAGTATCTTCCCCTTCCTAGTTCCTTCCCTTCGGAGTCACCTAGTGCAG”: 13900 fluorescence intensity (a.u.); for “GATGCAAAGAGAGCTACTAGCTGAGTTGGATGGAATTAACCGGAGTCACCTAGTGCAG”: 5550 fluorescence intensity (a.u.); for “AAGTAGGCGTAGTTAAATCAAATGAGTGCTGTGCTGTCCACGGAGTCACCTAGTGCAG”: 3400 fluorescence intensity (a.u.).
In the case of “CCGTCGCCGTCGGCACCGCCGCCGGAGCTCCTCCCTGCTCCGGAGTCACCTAGTGCAG”, the binding signal is 3220 fluorescence intensity (a.u.).
The result for “ATCTACTGATTTACAACCTCCTTAATTAACAAGCACGGGTCGGAGTCACCTAGTGCAG” reads 24600 fluorescence intensity (a.u.); that for “ACTCCTCGGATAGGCGATGGCGGCCGCGGTCACCGCGCCACGGAGTCACCTAGTGCAG”, 3370 fluorescence intensity (a.u.); that for “AAGCTGTTTCACAAGGCAGTTTTGCATACGTGGCGGGCTGCGGAGTCACCTAGTGCAG”, 21500 fluorescence intensity (a.u.).
As to “AGGAAGGAAGGAAGCAAAATGCTGACGTGTACATAAACCGCGGAGTCACCTAGTGCAG”, the binding signal was 16000 fluorescence intensity (a.u.).
The result for “GGTGTGGAGGGGTTGGACCAGAGCACGACGACGGCGAGGACGGAGTCACCTAGTGCAG” reads 45100 fluorescence intensity (a.u.); that for “CACCGCGACGCACATACCCACCCGCCGGCCACGCACGAGACGGAGTCACCTAGTGCAG”, 4460 fluorescence intensity (a.u.); that for “CGCATACCGGCCAGAAACACGACGGCGACGAGGTGCACTACGGAGTCACCTAGTGCAG”, 41500 fluorescence intensity (a.u.).
The same measure for “CACCCACGAGCACACCCGTACCAGGGGACGAGGAGGTGGACGGAGTCACCTAGTGCAG”: 38300 fluorescence intensity (a.u.).
As for “CTAGACGCCGGCGACGACGAGGGTGGTTGGGTTGTGGATACGGAGTCACCTAGTGCAG”, the binding signal is 3740 fluorescence intensity (a.u.).
For the sequence “CGGTGCGAGGTACTACGTCAAGGCGTACGAGGCCAGGTACCGGAGTCACCTAGTGCAG”, the binding signal was 3140 fluorescence intensity (a.u.).
The same measure for “AGAGGGCGTGTACTCGTGACATCGTGTGTGTGCGTGTGCGCGGAGTCACCTAGTGCAG”: 6670 fluorescence intensity (a.u.).
The result for “TTACTACACGGATCGCGGTCACGTCACGTGGTCCATAGTCCGGAGTCACCTAGTGCAG” reads 6690 fluorescence intensity (a.u.); that for “CTTTCCCTATCTTTCTCCTCATCATATGTGTCATGATGCACGGAGTCACCTAGTGCAG”, 9020 fluorescence intensity (a.u.); that for “AGCTATCATGTAAGCGTCACGTCAATGCGATGCAGGGGCGCGGAGTCACCTAGTGCAG”, 4630 fluorescence intensity (a.u.).
In the case of “TTTAGTGGCAGTCTTATAATAACGATTCAAAATAGTGGCACGGAGTCACCTAGTGCAG”, the binding signal is 3190 fluorescence intensity (a.u.).
The same measure for “TAACAAATAACCTTAAGTCCTTAACAAATAATAAGTGCACCGGAGTCACCTAGTGCAG”: 3190 fluorescence intensity (a.u.); for “AATATACAACACTATATTATTAATGCAGTCCAATCGATATCGGAGTCACCTAGTGCAG”: 37000 fluorescence intensity (a.u.); for “ACAAATAAATCCTTAAATACACTAACTATCGAATGCACGCCGGAGTCACCTAGTGCAG”: 41300 fluorescence intensity (a.u.).
